Results published in PubChem BioAssay AID847 (SRMLSC, 2007).
About 190 (0.46%) of roughly 41,000 compounds were called active.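 The calls were made as follows: active = viability at or below the median of all test compounds minus 3 SD, in both replicates if run twice (cut at about 45% in these data); inconclusive = duplicate replicates that disagree with each other; inactive = viability above that cutoff in every replicate.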 What follows is part of a selection rich in actives, with near analogues and random picks from the rest.

Assay: SK-BR-3 proliferation inhibitors, primary screen, cell-based, human, 24 h (AID 847);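 also: 100% = median untreated cell wells and 0% = median positive control drug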
Settings: SK-BR-3 viability, CellTiter-Glo ATP luminescence, at 10 µM, hits give low values
For `OC(COc1ccccc1)Cn1cc(Br)cn1` (stereo not given), the viability was 74.7% (inactive).
For `COc1ccc(Br)cc1/C=N/n1c(C)nnc1C`, the viability was 96.9% (inactive).
In the case of `CCCCOc1ccc(NC(=O)CSCC(=O)OCC)cc1`, the viability was 97.7% (inactive).
With `CCOC(=O)c1nc(N)sc1C(=O)OCC` the viability was 82.9% (inactive).
In the case of `CCN(CC)C(=O)CSc1nnc(-c2cnccn2)n1-c1ccc(C)cc1`, the viability was 112% (inactive).
For `O=C(Nc1ccccc1N1CCN(C(=O)c2ccccc2)CC1)c1ccc2c(c1)OCO2`, the viability was 68% (inactive).
In the case of `C[C@H](NC(=O)OC(C)(C)C)c1nnc(SCC(=O)Nc2ccc(Br)cc2)o1`, the viability was 91.1% (inactive).
In the case of `COc1cc(-c2nc(S(=O)(=O)c3ccc(Cl)cc3)c(N(C)C)o2)cc(OC)c1OC`, the viability was 75.4% (inactive).
For `c1ccc(-c2[nH]ncc2-c2nc3ccccc3[nH]2)cc1`, the viability was 42.9% (active).
In the case of `CCS(=O)(=O)n1nc(-c2ccc(OC)cc2)nc1SC`, the viability was 101% (inactive).
With `c1ccc2c(NCC3CCCO3)nc(-c3ccncc3)nc2c1` (stereo not given) the viability was 101% (inactive).
With `CN1CCN(C(=O)C2C3C=CC(C3)C2C(=O)O)CC1` (stereo not given) the viability was 109% (inactive).
In the case of `CCCC(=O)Nc1cc(OCC)c(NC(=O)NC2CCCCC2)cc1OCC`, the viability was 128% (inactive).
For `COc1ccc(C2CC(c3ccc(C)cc3)Nc3nc(N)nn32)cc1` (stereo not given), the viability was 102% (inactive).
In the case of `C=CCNc1nnc(C)c2ccccc12`, the viability was 94.2% (inactive).
For `C#CCN1CC(C)/C(=N/O)CC1C` (stereo not given), the viability was 108% (inactive).
In the case of `FC(F)(F)c1cccc(Nc2ncnc3ccccc23)c1`, the viability was 90.1% (inactive).
For `CCOC(=O)c1c(C)n(C)c2ccc(OC)c(NC(=O)CN3CCC4(CC3)OCCO4)c12`, the viability was 88.1% (inactive).
In the case of `Cc1cnc(NC(=O)CSc2nnc(-c3ccc(Cl)cc3Cl)n2N)s1`, the viability was 88.8% (inactive).
With `Cc1ccc(N(CC(O)CN2CCCC2)S(=O)(=O)c2ccccc2)cc1` (stereo not given) the viability was 84.9% (inactive).
For `O=C(Nc1cccc(C(=O)N2CCCC2)c1)c1ccccc1`, the viability was 91.4% (inactive).
In the case of `O=C(COC(=O)c1ccc2c(c1)OCCO2)NCc1ccccc1`, the viability was 91.5% (inactive).
In the case of `CCOC(=O)Cc1csc(NC(=O)C(C)(C)C)n1`, the viability was 89.5% (inactive).
In the case of `COc1ccc(C(=O)Cn2nnc(-c3ccc(N4CCOCC4)cc3)n2)cc1OC`, the viability was 88.3% (inactive).
In the case of `O=C(Nc1ccc2c(c1)nc1n2CCCCC1)c1cc(S(=O)(=O)N2CCOCC2)ccc1Cl`, the viability was 69% (inactive).
For `Cn1c2c(c(=O)n(C)c1=O)CN(Cc1ccco1)CN2`, the viability was 83.8% (inactive).
For `O=C(Cc1cccs1)N1CCCC(c2nc(-c3ccc(S(=O)(=O)N4CCCC4)cc3)no2)C1` (stereo not given), the viability was 72.5% (inactive).
With `CCOc1cccc(-c2nn3c(-c4ccccn4)nnc3s2)c1` the viability was 116% (inactive).
For `CSCC[C@H](NC(=O)NCCc1ccc(F)cc1)C(=O)O`, the viability was 79.6% (inactive).
For `N=c1c2c3c(sc2ncn1N)CCCCC3`, the viability was 86% (inactive).
For `COc1ccc2[nH]c3ccc(OC)cc3c2c1`, the viability was 89.2% (inactive).
In the case of `COc1ccc(N2CC(C)Cn3c2nc2c3c(=O)n(Cc3ccccc3F)c(=O)n2C)c(OC)c1` (stereo not given), the viability was 89.5% (inactive).
For `CCOC(=O)[C@H]1CCC[C@@H](NS(=O)(=O)c2ccc(NC(C)=O)cc2)C1`, the viability was 73.8% (inactive).
With `CCOc1ccccc1NC(=O)CCc1ccc(C)o1` the viability was 103% (inactive).
With `Cn1nnnc1SCC(=O)N1CCN(Cc2ccccc2)CC1` the viability was 103% (inactive).
In the case of `C=CCN1C(=O)C(O)(CC(=O)c2ccc(Cl)cc2)c2ccccc21` (stereo not given), the viability was 86.7% (inactive).
With `O=C(c1cccc(C(=O)N2CCc3ccccc32)n1)N1CCc2ccccc21` the viability was 101% (inactive).
In the case of `O=C(NCCCNCc1ccccc1)c1ccc(/C=N/O)nc1`, the viability was 117% (inactive).
With `CS(=O)(=O)N1CCN(C(=O)c2cc3ccccc3oc2=O)CC1` the viability was 82.4% (inactive).
For `Cc1cc(=O)[nH]c(SCC(N)=O)c1C#N`, the viability was 121% (inactive).
With `O=C(CSc1nnnn1-c1ccc2c(c1)CCC2)Nc1ccc2c(c1)OCCO2` the viability was 86.1% (inactive).
For `O=C(CSc1nnnn1C1CCCC1)Nc1ccc2c(c1)OCCO2`, the viability was 42.5% (active).
In the case of `CCOC(=O)Cc1csc(NC(=O)Nc2ccccc2)n1`, the viability was 111% (inactive).
For `COc1cc(OC)cc(C(=O)NCCSCc2ccco2)c1`, the viability was 80.3% (inactive).
In the case of `COC(=O)c1cn(-c2ccccc2)nc1-c1cccnc1`, the viability was 119% (inactive).
In the case of `Cc1ccn2cc(C(=O)NC3CCN(Cc4ccccc4)CC3)nc2c1`, the viability was 81% (inactive).
With `CCCc1[nH]nc2c1C(C1CC=CCC1)C(C#N)=C(N)O2` (stereo not given) the viability was 96.8% (inactive).
In the case of `CCOC(=O)CNC(=O)CSc1nnc(-c2cccc(OC)c2)n1CC`, the viability was 104% (inactive).
For `COc1ccc(CCNC(=O)CSc2nc(C)nc3c2oc2ccccc23)cc1OC`, the viability was 131% (inactive).
In the case of `CCCc1nnc(NC(=O)c2cc(OC)cc(OC)c2)s1`, the viability was 81.5% (inactive).
For `Cc1nc(N2CCCC2C(=O)O)c2oc3ccccc3c2n1` (stereo not given), the viability was 101% (inactive).
For `COC(=O)c1ccccc1NC(=O)CSc1ccccn1`, the viability was 81.2% (inactive).
With `O=C(CSc1ncccn1)NCCc1ccccc1` the viability was 89.6% (inactive).
With `Cc1nc2nc(CSc3nc4ccccc4s3)cc(=O)n2[nH]1` the viability was 94.5% (inactive).
With `Cc1ccc2nc(NC3=NCN(CCc4ccccc4)CN3)nc(C)c2c1` the viability was 95.4% (inactive).
In the case of `CCOc1ccc2nc(NCCNS(=O)(=O)c3ccccc3)c(C#N)cc2c1`, the viability was 73.4% (inactive).
In the case of `C=CCn1c(CSc2nc3ccccc3s2)nnc1SCC(=O)NCc1ccco1`, the viability was 125% (inactive).
With `Cc1nc2nc3c(cn2n1)C(=O)CC(c1ccccc1)C3` (stereo not given) the viability was 109% (inactive).
In the case of `CCS(=O)(=O)NCCc1ccc(OC)c(OC)c1`, the viability was 85.1% (inactive).
For `COc1ccc(N2CCN(CCNC(=O)c3nnc(Cc4c(F)cccc4Cl)o3)CC2)cc1`, the viability was 75% (inactive).
